Rows were chosen to be rich in hits. Some 5.3% of all compounds tested hit in one or more screens of this group.
Tau fibril ThT: blocks human tau fibril formation measured by thioflavin T. 270,000 tested, 2.1% active. recombinant tau K18 P301L, heparin-induced fibrillization, ThT fluorescence. AID 1460. Potency, µM (doses to about 57.4 µM), for the others: at the top dose activity, negative = inhibition, actives largely listed as inhibitors; further: potency means the concentration at half of the fitted maximal effect; nearly all actives have a fitted effect of over 55% in size
Target sequence (P10636 561-689 P618L limits assumed): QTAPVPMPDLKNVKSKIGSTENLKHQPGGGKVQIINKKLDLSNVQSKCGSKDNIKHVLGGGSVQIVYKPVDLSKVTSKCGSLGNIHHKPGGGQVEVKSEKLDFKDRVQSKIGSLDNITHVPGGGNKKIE
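Heparin-induced fibrillization of the P301L-mutant K18 repeat-domain fragment of human tau was followed by ThT binding in quantitative high-throughput format.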
Tau fluor cs: counter-screen for tau fibril formation inhibitors; Potency, µM (highest dose often 57.7 µM), without a hit: at the top dose activity change, negative = decrease; 280,000 tested, 0.93% active; tau K18 P301L (four-repeat tau fragment) Alexa594 fluorescence, heparin fibrillization; further: potency means the concentration at half of the fitted maximal effect; nearly all actives have a fitted effect of over 55% in size
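Human K18 P301L tau (15 uM unlabeled plus 0.24 uM Alexa 594-labeled, final) in 100 mM sodium acetate pH 7 was mixed with compound and 20 uM heparin and incubated 6 hr at 37 C.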
KDM4E inh: blocks human JMJD2E demethylase activity | JMJD2E catalytic domain, FDH-coupled NADH fluorescence (FDH is formaldehyde dehydrogenase) | Potency, µM (doses to about 57.1 µM), inactives show at the highest dose activity change, negative = inhibition, hits mostly inhibitors | 230,000 tested, 1.6% active | AID 2147 | B2RXH2; active means well fitted inhibition curve with a large enough effect, not every such curve was filed as active; inconclusive means small, poorly fitted or top-dose-only effect, or another doubt; inactive means no such curve, though single readings can be large or run the other way;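 further: potency means the concentration at half of the fitted maximal effect; 0% = wells with enzyme and -100% = buffer wells without enzyme; nearly all actives have a fitted effect of over 50% in size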
Target sequence (B2RXH2 1-337 limits assumed): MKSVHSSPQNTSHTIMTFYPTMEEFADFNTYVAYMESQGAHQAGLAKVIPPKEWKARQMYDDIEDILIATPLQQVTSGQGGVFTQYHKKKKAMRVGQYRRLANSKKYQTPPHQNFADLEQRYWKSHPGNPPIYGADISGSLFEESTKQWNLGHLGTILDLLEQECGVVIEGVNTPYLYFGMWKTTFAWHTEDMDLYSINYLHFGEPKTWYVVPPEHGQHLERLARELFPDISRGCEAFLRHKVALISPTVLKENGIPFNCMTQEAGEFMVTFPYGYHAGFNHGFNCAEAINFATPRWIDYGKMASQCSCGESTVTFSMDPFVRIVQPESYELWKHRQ
Tau FP inhib: tau fibrillization inhibition (FP); K18 P301L tau heparin fibrillization, Alexa594 FP, 6 h; Potency, µM (doses to about 57.7 µM), inactives show at the highest dose activity, negative = inhibition, hits mostly inhibitors; 280,000 tested, 0.39% active; AID 1468; further: potency means the concentration at half of the fitted maximal effect; nearly all actives have a fitted effect of over 55% in size
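Human K18 P301L fragment (15 uM unlabeled plus 0.24 uM Alexa 594-labeled) in 100 mM sodium acetate pH 7 with compound, aggregation induced by 20 uM heparin for 6 hr at 37 C. ThT (30 uM) added for 1 hr, then Alexa 594 FP read.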
FBPA coupling cs: counter-screen for Giardia aldolase inhibitors: coupling enzyme system. activity change, negative = inhibition, % at 58.2 µM, hits read low. 290,000 tested, 0.67% active. coupling enzyme system counterscreen, AmpLite Red fluorescence. AID 2472; in the data active means activity change below about -30%
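First, compound is pin-transferred into glyceraldehyde-3-phosphate coupling-enzyme reagent at 57.5 uM final and held 10 min at RT. Next, substrate, coupling system and AmpLite Red are added. After 20 min RT, fluorescence (525/598 nm) is read.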
Sfp PPTase inh: inhibitors of Bacillus subtilis Sfp phosphopantetheinyl transferase. Potency, µM, for inactives: largest response in the series, negative = inhibition, actives largely listed as inhibitors. Q9F4F7. 310,000 tested, 3.5% active. Biochemical Sfp PPTase activity, qHTS;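 further: the enzyme is Sfp with the accession as filed and its product quenches rhodamine fluorescence; potency means the concentration at half of the fitted maximal effect; 0% = enzyme reaction without inhibitor and -100% = no enzyme wells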
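Fluorescence-quenching assay with 15 nM Sfp, 5 uM rhodamine-CoA and 12.5 uM BHQ-2-labelled ybbR peptide in pH 7.6 Hepes/MgCl2 buffer. Enzyme was pre-incubated with compound for 15 min at room temperature. Rate was taken from the 30-min fluorescence change (525/598 nm).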
Numbers without * were called inactive; ? = inconclusive; . = no result shown; [ ] = dose if it differs, or a comment. Unless noted, the call rests on the fitted dose curve; in most records, active means well fitted curve in the direction sought with a large enough effect; inconclusive means small, poorly fitted or top-dose-only effect, or another doubt; inactive means no such curve, though single readings can be large; an effect the other way counts as inactive or inconclusive. Unless noted, on the % scale 0 is the no-effect control and ±100 the full control effect.

SMILES	Tau fibril ThT	Tau fluor cs	KDM4E inh	Tau FP inhib	FBPA coupling cs	Sfp PPTase inh
COc1ccc(C2CC(=O)N(CC(=O)NCC3CCCO3)c3ccccc3S2)cc1 (stereo unspecified)	-11%	-13%	3%	-1%	1	6%
Cc1csc(NC(=O)CSc2nnc(Cn3c(=O)sc4ccccc43)n2-c2ccccc2)n1	-14%	-14%	0%	-3%	1	79µM*
C=CC(C1=CC(=O)C(OC)=CC1=O)c1ccc(O)cc1 (stereo unspecified)	32µM*	?	?	?	-35*	-75%
CN1/C(=C\C=C2/SC(=S)NC2=O)C(C)(C)c2ccccc21	3.5µM*	?	0%	1%	-4	?
Cc1ccc(C(=O)N2CCc3cc(CNC(=O)CSc4ccccc4)ccc32)cc1	-17%	-18%	.	-3%	.	.
CCN(CC)c1ccc(C=Nc2ccc(N(C)C)cc2)c(O)c1	?	?	-1%	?	-27	50µM*
COc1ccccc1CCNC(=O)CSc1nc(-c2ccco2)cc(C(F)(F)F)n1	-3%	-5%	7%	-2%	2	-13%
COCCn1c(CNC(=O)c2cccc(N(C)C)c2)nc2cccnc21	-2%	-4%	.	-1%	.	.
COc1ccc(C2CC(=O)c3cc(-c4nc(-c5cccc([N+](=O)[O-])c5)cs4)c(=O)n(-c4ccccc4C)c3C2)cc1 (stereo unspecified)	-11%	-26%	.	1%	.	.
O=C(CN1CCCCCC1)NC(c1ccccc1)c1ccccc1	.	.	.	.	-2	-30%
O=C(c1ccc(CSc2nc3ccncc3n2Cc2ccccc2F)cc1)N1CCCCC1	-1%	-3%	.	4%	.	.
O=C(Nc1cc(Cl)cc2c1[nH]c1cnccc12)c1cccnc1	.	.	.	.	0	-15%
C[C@@H]1C(c2ccc(F)cc2)=NN(c2ccccc2)[C@H]1C(=O)N1CCOC1=O	-17%[81.4 µM]	?	.	-6%[81.3 µM]	-5	-1%
Cc1c(Br)c([N+](=O)[O-])nn1CCCC(=O)Nc1sc2c(c1C#N)CCC2	?	?	5%	2%	0	22µM*
CC1CCC(NC(=O)Nc2cccs2)CC1 (stereo unspecified)	-21%	-15%	-9%	6%	0	-20%
CCCc1nc2sc3c(SCC(=O)NCc4ccco4)ncnc3c2c2c1CCC2	?	-2%	?	-5%	2	50µM*
O=C(C[n+]1cc(-c2ccc(F)cc2)n2c1CCC2)Nc1nc(-c2ccc(F)cc2)cs1	-12%	18%	-1%	5%	1	-14%
Cc1cccc(OCC(=O)NCC(=O)N/N=C/c2ccc(O)cc2O)c1	.	-21%	3.2µM*	1%	1	16%
CN(C)c1ccc(/C=C/c2cc[n+](C)cc2)cc1	4µM*	14µM*[fluorescent]	0%	?	-2	3%
COc1ccccc1-c1nccc(Nc2ccc(F)cc2)n1	.	.	.	.	-1	1%
CC(C)c1ccc(NC(=O)C2(C)Cc3ccccc3C(=O)O2)cc1 (stereo unspecified)	-18%	-19%	.	5%	.	.
O=C(CSc1ncccn1)Nc1ccccc1	-8%	-3%	-6%	-1%	-1	-3%
Cc1ccsc1C(=O)OCc1nc2ccccc2c(=O)[nH]1	-12%	-9%	-12%	9%	-35*	1%
CCCC(=O)Nc1sc2c(c1C#N)CCCCC2	-2%	-9%	2%	-3%	5	-3%
COc1ccccc1N1CCN(C(=O)c2cnn(-c3cccc(Cl)c3)c2C2CCN(C(=O)OC(C)(C)C)CC2)CC1	-13%	-5%	.	-5%	.	.
SMILES	Tau fibril ThT	Tau fluor cs	KDM4E inh	Tau FP inhib	FBPA coupling cs	Sfp PPTase inh
Cc1nc(CCNC(=O)c2cc(COc3ccc(F)cc3Cl)on2)sc1C	.	?	?	-7%	0	40µM*
Oc1cccc2ccc(/C=C/c3c(F)cccc3Cl)nc12	?	?	28µM*	-10%	-2	5%
CCOC(=O)C1=C(C)N=C2c3ccccc3C(=O)C2C1c1ccc(Cl)cc1 (stereo unspecified)	?	7.9µM*[quencher]	2%	1%	-6	20%
Cc1ccc(C(=O)NC(=S)Nc2cccnc2Cl)cc1	.	.	.	.	-4	56µM*
COc1cc(O)ccc1-c1nc2ccc(Br)cn2c1Nc1ccccc1C	-6%	?	.	2%	.	.
COc1cccc(CNC(=O)CN2C(=O)CSc3ccc(S(=O)(=O)N(C)C)cc32)c1	-2%	-9%	.	-3%	.	.
C=CCn1c(-c2cccc(OC)c2)n[nH]c1=S	-7%	-4%	?	3%	1	1%
COc1ccccc1Nc1c2c(nc3ccc(NC(=O)c4ccccc4F)cc13)CCCC2	?	?	.	4%	.	.
Cc1ccc(-n2nnnc2C(Cl)(Cl)c2nnnn2-c2ccc(C)cc2)cc1	8.9µM*	-19%	1%	16µM*	2	3.2µM*
CC(C)[C@@H](CC(=O)N[C@@H]1CCNC[C@H]1C(=O)N[C@H](CC(=O)N[C@@H](CCC(=O)O)CC(=O)O)Cc1c[nH]c2ccccc12)NC(=O)C[C@H](CO)NC(=O)[C@@H]1CNCC[C@H]1N	-16%	-6%	?	0%	-2	6%
COc1cc(OC)c2cc(C(=O)N/N=C/c3cccc(OC)c3O)[nH]c2c1	5µM*	?	10µM*	?	0	4%
O=C(Nc1ccc2c(c1)C(=O)NC2=O)c1ccccc1	.	.	.	.	-1	8%
Cc1ccc(CSC2=Nc3ccccc3C3=NC(CC(=O)NCc4ccco4)C(=O)N23)cc1 (stereo unspecified)	?	-8%	?	-7%	-13	35µM*
NC(=O)N/N=C/c1c(O)ccc2oc3c(c12)CCCC3	.	-29%	28µM*	0%	-3	4%
COC(=O)c1c(NC(C)=O)sc2c1CCCCC2	?	-6%	3%	-1%	5	56µM*
COc1ccc(NC(=O)N2CCN(c3ccc([N+](=O)[O-])cc3)CC2)cc1OC	8.9µM*	-23%	-10%	-4%	-10	6%

Assay outcomes as filed in PubChem BioAssay.
